From PubChem BioAssay AID1626 (SRMLSC, 2009)
Hit rate of the full screen: of about 220,000 compounds, about 2,000 (0.91%) were called active. Roughly 2% stayed inconclusive and do not appear here. Not all results are given here. Results with a measured potency or affinity are listed apart. A number with no mark means an inactive call. Cut-off read from the data, not from the text of the source: inconclusive = inhibition above about 80% without an active follow-up result; inactive = below that; test concentration not stated here.

Assay: M. tuberculosis H37Rv growth inhibitors, H37Rv strain (AID 1626);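 note: bacteria incubated seven days before Alamar blue readout; 0% = bacteria only wells and 100% = bacteria with antibiotic wells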
Settings: stronger effect = higher value, concentration not given here

Compound	inhibition [%]
Nc1nc(CN2CCN(Cc3ccccc3)CC2)nc(Nc2ccccc2)n1	-0.83
COc1ccc(Nc2nc(N)nc(COc3ccc(OC)cc3)n2)cc1	3.88
CCOc1ccc(NC(=O)CCN2CCN(c3ccccc3OC)CC2)cc1	7.58
COc1ccc(Nc2nc(N)nc(CCl)n2)cc1	63.6
Nc1nc(CN2CCCCCC2)nc(Nc2ccccc2)n1	0.64
Nc1nc(CN2CCN(c3ccccc3F)CC2)nc(Nc2ccccc2)n1	55.9
CCOC(=O)N1CCN(Cc2nc(N)nc(Nc3ccc(OCC)cc3)n2)CC1	-0.7
COc1cc(NC(=O)CCN2CCN(c3ccccc3F)CC2)cc(OC)c1	-9.84
Cc1cc(Nc2ccc(C)c(Br)c2)n2nc(C)nc2n1	-3.51
Cc1cccn2c(=O)c(/C=N/O)c(Nc3ccccc3F)nc12	-2.23
CCOC(=O)c1cccc(NC(=O)CN(c2ccc(C)cc2)S(=O)(=O)c2c(C)n[nH]c2C)c1	-3.83
Cc1ccc(Nc2nc(N)nc(CCl)n2)cc1	73.8
COc1cccc(Nc2nc(N)nc(CCl)n2)c1	75.6
COc1ccccc1-c1nc(-c2ccccn2)no1	0.6
FC(F)(F)c1cc(Sc2ccccc2)nc(-c2ccccn2)n1	4.07
COc1cccc(-c2nc(-c3ccccn3)no2)c1OC	-1.55
Cc1ccc(SCc2nc(-c3ccccn3)no2)cc1	11.6
CCOC(=O)CSc1nc(-c2ccccn2)ncc1OC	10.3
COc1cnc(N(C)C)nc1Sc1ccc(Cl)cc1	-2.94
COc1cnc(-c2ccccc2)nc1Sc1ccccc1	-2.28
COc1ccc(Sc2cc(C(F)(F)F)nc(-c3ccccn3)n2)cc1	4.59
c1ccc2c(N3CCCCC3)nnc(N3CCCCC3)c2c1	-2.8
Cc1nc(-c2ccccc2)sc1C1(C)CC(c2ccc(C#N)cc2)=NO1 (stereo not drawn)	-5.09
Cc1cnc(C(=O)OCC(=O)Nc2cc(Cl)cc(Cl)c2)cn1	-2.03
CC(=O)N1CCC2(CC1)CC(=O)c1cc(OCC(=O)NCc3ccc(C)cc3)ccc1O2	4.89
CCOc1ccc(Cc2noc3c2C(=O)CC(C)(C)C3)cc1OCC	5.77
O=C(CNc1cc(S(=O)(=O)N2CCCC2)ccc1OCC(F)(F)F)Nc1cc(Cl)cc(Cl)c1	0.25
CCC12CN3CCN(CC(C3)C1O)C2 (stereo not drawn)	-8.91
